# KDM5B inhibitor = KDM5B demethylase inhibition | KDM5B demethylase, FDH-coupled NADH fluorescence (FDH is formaldehyde dehydrogenase) | 220,000 tested, 2.6% active | Potency, µM (top dose mostly 57.7 µM), hits mostly inhibitors; active = well fitted inhibition curve with a large enough effect; note: 0% is about no effect; nearly all actives have a fitted effect of over 70% in size
# Target sequence (Q9UGL1 whole entry, looked up): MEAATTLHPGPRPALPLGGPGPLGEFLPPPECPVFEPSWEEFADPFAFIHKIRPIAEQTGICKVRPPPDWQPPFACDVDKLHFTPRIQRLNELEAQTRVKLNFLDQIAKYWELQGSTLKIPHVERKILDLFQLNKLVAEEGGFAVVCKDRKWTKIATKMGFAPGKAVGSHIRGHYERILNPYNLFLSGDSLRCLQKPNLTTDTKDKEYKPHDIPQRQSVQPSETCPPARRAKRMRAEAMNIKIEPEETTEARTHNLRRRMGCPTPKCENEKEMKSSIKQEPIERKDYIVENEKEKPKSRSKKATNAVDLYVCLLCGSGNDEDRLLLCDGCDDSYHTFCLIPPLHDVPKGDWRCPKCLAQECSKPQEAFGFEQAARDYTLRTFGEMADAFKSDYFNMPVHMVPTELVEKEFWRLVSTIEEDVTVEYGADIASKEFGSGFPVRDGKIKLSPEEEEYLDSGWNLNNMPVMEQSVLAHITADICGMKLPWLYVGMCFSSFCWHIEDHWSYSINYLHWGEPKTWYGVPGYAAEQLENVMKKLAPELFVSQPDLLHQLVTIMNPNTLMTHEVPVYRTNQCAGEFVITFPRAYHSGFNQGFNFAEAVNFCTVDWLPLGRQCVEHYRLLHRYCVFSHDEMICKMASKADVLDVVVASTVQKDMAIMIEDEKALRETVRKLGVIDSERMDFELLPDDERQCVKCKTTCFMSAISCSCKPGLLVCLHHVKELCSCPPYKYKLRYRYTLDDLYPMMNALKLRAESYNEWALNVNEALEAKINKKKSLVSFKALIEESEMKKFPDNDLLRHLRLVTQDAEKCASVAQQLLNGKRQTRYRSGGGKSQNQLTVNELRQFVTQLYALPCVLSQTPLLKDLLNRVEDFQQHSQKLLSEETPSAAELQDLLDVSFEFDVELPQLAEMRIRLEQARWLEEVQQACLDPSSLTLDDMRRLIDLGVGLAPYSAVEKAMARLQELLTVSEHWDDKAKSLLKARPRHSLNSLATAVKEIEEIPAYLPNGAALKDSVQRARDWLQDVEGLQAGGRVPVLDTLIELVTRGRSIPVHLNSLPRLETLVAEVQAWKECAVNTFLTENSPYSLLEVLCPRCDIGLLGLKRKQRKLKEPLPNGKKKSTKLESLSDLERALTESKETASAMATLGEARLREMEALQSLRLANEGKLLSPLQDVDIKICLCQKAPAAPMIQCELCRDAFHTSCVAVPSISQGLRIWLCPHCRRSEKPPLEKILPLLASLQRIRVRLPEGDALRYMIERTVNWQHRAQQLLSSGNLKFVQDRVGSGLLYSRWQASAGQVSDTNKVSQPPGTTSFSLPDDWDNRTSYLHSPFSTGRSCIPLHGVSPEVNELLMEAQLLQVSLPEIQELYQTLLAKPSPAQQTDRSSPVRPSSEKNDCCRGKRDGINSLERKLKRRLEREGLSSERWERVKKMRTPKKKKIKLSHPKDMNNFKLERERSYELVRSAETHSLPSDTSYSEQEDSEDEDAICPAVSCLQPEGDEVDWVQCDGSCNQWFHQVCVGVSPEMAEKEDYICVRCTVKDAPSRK
#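 Coupled FDH/NAD⁺ fluorescence readout. KDM5BΔAP 200 nM final; compound titration, 10 min RT preincubation; substrate mix 12.5 µM H3K4me3, 25 µM 2-OG, 50 µM Fe(II), 100 µM ascorbate, 0.25 mM NAD⁺, 0.25 U/mL FDH; ΔRFU over 30 min.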
# The depositor's hits bear a star; i = inactive. The entries come from a sample that favours hits as a whole. Potency is the fitted concentration of half-maximal effect.
SMILES,KDM5B inhibitor
CCN(CC)c1ccc2nnc(CCC(=O)N3CCOCC3)n2n1,i
CC(Sc1ccc(C(F)(F)F)cn1)C(=O)NC(C)(C)C (stereo not given),i
O=C(NCc1ccc(Cl)cc1)c1cc2cccnn2n1,32µM*
Cc1ccc(-c2noc(-c3nnn(-c4ccc(Br)cc4F)c3C)n2)cc1,i
COc1ccccc1CNC(=O)c1ccc2c(c1)OCO2,i
COc1cc(NC(=O)c2cccc3c2C(=O)N(C2CCCCC2)C3)cc(OC)c1OC,i
CCNc1ncc(C(=O)N[C@H](c2cnn(C)c2)C2CC(O)C2)cn1 (stereo not given in full),28µM*
Cc1ccc(CN2C(=O)c3ccccc3Sc3ccc(C(=O)OCc4ccco4)cc32)cc1,i
Nc1nccnc1C(=O)NCCc1ccccn1,i
COc1ccc(S(=O)(=O)N2CCC(c3noc(-c4ccccn4)n3)C2)cc1 (stereo not given),i
Cc1nc2ccccc2nc1CN1C(=O)NC2(CCCCC2)C1=O,i
O=C(NCCSc1ccccc1)c1cc(Cl)c2c(c1)OCCCO2,i
COc1ccccc1OCCNC(=O)c1cn2ccnc(-c3ccccc3)c2n1,i
CCOc1cc2cc(C(=O)c3ccccc3O)cnc2cc1OC,i
CN1CCC(NC(=O)CCc2ncc(-c3ccccc3)o2)CC1,i
O=C(CCCc1c[nH]c2ccccc12)Nc1ccc2ccccc2c1,i
O=C1c2cc(N3CCOCC3)nc(-c3cnc4[nH]ccc4c3)c2CN1CC1CC1,13µM*
Cc1cc(C(=O)N2CCN(S(=O)(=O)c3ccc4c(c3)CCC4)CC2)c(C)n1C1CC1,i
Cc1cn2nc(C(=O)Nc3ccc(C)c(F)c3)cc2c(N2CCSCC2)n1,25µM*
COc1ccc(Nc2nc(-c3ccccc3)c3cc(Br)ccc3n2)cc1,i
O=C1NCC2(CCN(Cc3ccsc3)CC2)Oc2ccccc21,i
Cc1ccc(CN2CC[C@H](c3nc4ccc(C(F)(F)F)cc4[nH]3)C2)cc1,i
CC(C)(C(=O)O)c1cnc(N2CCN(CCO)CC2)nc1N1CCOCC1,i
O=C(OCC(=O)N1CCCCC1)c1ccc(F)cc1,i
COc1cccc(Nc2cccc(CN3CCC(C)(NC(C)=O)C3)c2)c1 (stereo not given),i
SMILES,KDM5B inhibitor
CCOc1ccc(NS(=O)(=O)c2c(C)nc3sc(CC)nn3c2=O)cc1,i
COCCNC(=O)C(C)(C)Oc1nn(Cc2cccc(Cl)c2)c2ccccc12,i
CCC(C)Nc1nc(-c2ccccn2)nc2ccccc12 (stereo not given),i
COc1ccc(-c2ccnc3nc(C4CC4)nn23)c(F)c1,25µM*
CCOc1ccc(S(=O)(=O)N2CCC(c3ccncc3)CC2)cc1,i
COc1cc(Cn2c(=O)sc3ccccc32)ccc1OC(C)C,i
CNC(=O)[C@@H]1CN(C(=O)COc2ccc(F)cc2)C[C@H]1CO,i
Cc1ncoc1C(=O)NCC1Cn2cccc2C(=O)N1Cc1ccccc1 (stereo not given),i
O=C(Nc1ncc(-c2cccc(F)c2)c2c1OCC2)c1ccncc1,i
Cc1ccc2c(c1)Oc1cc(Cl)c(S(=O)(=O)N(C)C)cc1C(=O)N2,i
O=C(NCCc1cccnc1)c1ccc2ccccc2c1,i
O=C(CCc1cc(Cl)no1)N1CCCC(Cc2nncn2CC2CC2)C1 (stereo not given),i
Cc1ccc(C)c(NC(=O)CS(=O)(=O)c2cccc3nsnc23)c1,i
COC(=O)C(=C/C=C/c1ccccc1)C(=O)OC,i
O=C(C1CCN(C(=O)N2CC3CC(C2)[C@H]2CCCC(=O)N2C3)CC1)N1CCC(N2CCCCC2)CC1 (stereo not given in full),i
CCC(C)C(=O)NCCc1ccsc1 (stereo not given),i
Cc1ccc(C)c(NC(=O)Cn2ccn3nc(-c4ccc(F)cc4)c(CO)c3c2=O)c1,18µM*
COc1ccc(C(=O)N2CCC3(CC2)CC(c2cccc(C(F)(F)F)c2)=NO3)cc1,i
COc1cccc(C(=O)NCC(=O)OCc2cc(=O)n3nc(C)sc3n2)c1,i
COc1cccc(-c2cc3c(=O)n(CCNC(=O)Cc4ccc(Cl)cc4)ccn3n2)c1,i
O=C(Nc1ccc(CC(=O)N2CCOCC2)cc1)c1cc(F)cc(F)c1,i
CC(=O)NC1(C)CCCN(Cc2ccc(Oc3ccccc3)cc2)C1 (stereo not given),i
COc1ccc(-c2nc(N/N=C(\C)c3ccc(O)cc3)c3ccccc3n2)cc1,i
Cc1cc(F)ccc1OC1CN(CC2CC2)C1,i
Cc1ccc(C(=O)NCCn2c(C)cc3ccccc32)cc1C,i
SMILES,KDM5B inhibitor
CCO[C@H]1CN(C(=O)CCc2ccc(-c3ccc(Cl)cc3)[nH]2)C[C@@H]1O,28µM*
CCCNC(=O)Cc1ccc(N(Cc2ccccc2)C(=O)c2ccco2)cc1,i
CCCOCCc1nc2c([nH]1)CC(C)(C)CNC2=O,i
CC1(C)c2ccccc2N2CC(=O)N[C@@]21/C=C/c1ccc(Cl)cc1,i
O=C(Cc1c(F)cccc1Cl)NCC(=O)N1CCN(c2ccccn2)CC1,25µM*
O=C(NNc1ncnc2sccc12)c1ccc(Cl)cc1,i
COc1cc(OC)cc(C(=O)N2CCCC3(C2)NC(=O)N(Cc2ccc(C)cc2)C3=O)c1 (stereo not given),i
COc1ccc(CN(C)C2CCCN(CCc3ccccc3)C2)c(OC)c1OC (stereo not given),i
O=C(NCc1cc(F)ccc1F)C1Cn2cccc2C(=O)N1Cc1ccccc1 (stereo not given),i
CN1CCN(S(=O)(=O)c2ccc3c(c2)CCN3)CC1,i
O=C(NCc1cccnc1)c1cc(-c2ccncc2)nc2ccccc12,i
CCCCN1C(=O)c2ccccc2C(C(=O)Nc2nncs2)C12CCCC2 (stereo not given),i
Cc1ccc(CNC(=O)c2ccc(CS(=O)(=O)Cc3ccc(C)cc3)o2)cc1,i
CNC(=O)c1cc2cc(-c3c(C)noc3C)nc(-c3cccc(CO)c3)c2o1,35µM*
O=C(O)c1cccc(C(=O)N2C[C@@H](C(=O)O)[C@H](c3ccc4c(c3)OCO4)C2)c1,i
COCCN1CC2(CCCN(Cc3ccccc3OC)C2)CCC1=O (stereo not given),i
CCOc1ccc(CN2CCNC(=O)C2CC(=O)NC2CCCCCC2)cc1 (stereo not given),i
CC(=O)N1CCC2(CC1)CN(C(=O)c1ccc(N)nc1)Cc1ccccc1O2,i
CN(C)c1ccc(C=O)cc1,i
CC#CC[N+](C)(CC#CC)CC(=O)C(C)(C)C,i
CC(C)n1nc(C(=O)Nc2nc(-c3cccs3)cs2)c2ccccc2c1=O,i
CC(=O)Nc1ccc(CN2C[C@@H](F)[C@@H](OCc3nc4ccccc4n3C)C2)cc1,32µM*
C[C@H](NC(=O)C[C@@H]1c2nc(NC(=O)c3ccc(F)cc3)sc2C[C@@H]2[C@](C)(CO)[C@H](O)CC[C@]21C)c1ccccc1,32µM*

# High-throughput results from PubChem BioAssay.
